Experimental data reported in PubChem BioAssay (NCATS).
Inconclusive results are not listed. The source made the active and inactive calls. Unless noted, the call rests on the fitted dose curve; in most records, active means well fitted curve in either direction with a large enough effect (not every such curve was filed as active); inconclusive means small, poorly fitted or top-dose-only effect, or another doubt; inactive means flat fitted curve, though single readings scatter.

Experiments:
[1] = target: Lysosomal acid glucosylceramidase (Homo sapiens) (UniProt P04062); test: Glucocerebrosidase-p2 (AID 348; in the data active means potency below about 10 µM; further: potency means the concentration at half of the fitted maximal effect); conditions: purified GBA, blue fluorogenic substrate, 40 min
Summary of the method: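 Normal human glucocerebrosidase (0.2 nM) with blue fluorogenic substrate (80 uM final) in citrate/phosphate pH 5.9 with 10mM sodium taurocholate, 0.01% tween-20; 40 min RT, NaOH/glycine stop; fluorescence Ex 365/Em 440; AC50 from a titration from 0.6 nM upwards.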

[2] = AP1 Signaling Pathway (AID 357); conditions: ME-180 AP-1-bla reporter, EGF-induced, beta-lactamase ratio, 5 h; at 7.69 µM (top of the series) unless noted;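 further: ME-180 reporter cells stimulated with EGF at its EC50 level; on the % scale 0 is the no-effect control and ±100 the full control effect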
Summary of the method: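 Cells are seeded overnight, exposed to compound titrations and an EC50 level of EGF for 5 hours at 37 °C, then loaded with CCF4 dye for 2.5 hours. Beta-lactamase activity under the AP-1 element is read as a blue/green ratio.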

[3] = target: Cytochrome P450 1A2 (Homo sapiens) (UniProt P05177); test: p450-cyp1a2 (AID 410; calls by dose curve;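 further: -100% = full effect of reference inhibitor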); conditions: recombinant CYP1A2, luciferin-ME demethylation, luminescence; series mostly up to 11.4 µM
Summary of the method: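 O-Demethylation of luciferin 6' methyl ether by human CYP1A2 is monitored as luciferase luminescence. Substrate sits at Km (100uM); enzyme is 20nM. Values are scaled to 57 uM furafylline as maximal inhibition.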

[4] = NFAT Signaling Pathway (AID 444); conditions: Jurkat NFAT-bla M1, carbachol, beta-lactamase ratio, 5 h; at 7.69 µM (top of the series) unless noted;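 further: carbachol stimulus at about its EC50 of 1 µM final; on the % scale 0 is the no-effect control and ±100 the full control effect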
Summary of the method: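 Jurkat cells with NFAT-driven β-lactamase reporter and co-expressed M1 receptor, stimulated with carbachol (final 1 uM, ~EC50), compound titration, 5 h at 37 °C. CCF4 loaded 1 h at RT; 460/530 nm ratio gave %activity and AC50.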

[5] = Stat Signaling Pathway (AID 446); conditions: ME-180 (cervical carcinoma) SIE beta-lactamase reporter, IL-6 stimulated, 5 h; at 7.69 µM (top of the series) unless noted;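 further: ME-180 cervical cancer cells given 40 pM IL-6 alongside compound; SIE-controlled beta-lactamase reporter measured as 460/530 nm FRET emission ratio; on the % scale 0 is the no-effect control and ±100 the full control effect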
Summary of the method: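 Compound effects on IL-6-induced STAT reporter activity were measured in ME-180 cells. After overnight culture, cells were co-treated with 40 pM IL-6 for 5 hrs before beta-lactamase substrate loading at room temperature.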

[6] = target: Glucocorticoid receptor (Homo sapiens) (UniProt P04150); test: GR-GFP Redistribution (AID 450;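 active means compounds whose dose series gives a full or clear partial fitted curve of increased nuclear translocation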; further: potency means the concentration at half of the fitted maximal effect); conditions: U2OS GR-GFP nuclear translocation, laser cytometry, 2 h
[7] = target: Glucocorticoid receptor (Homo sapiens) (UniProt P04150); test: GR-EFC Redistribution (AID 451; calls by dose curve; further: potency means the concentration at half of the fitted maximal effect); conditions: CHO-K1 GR-EFC translocation, beta-gal luminescence, 2 h
Summary of the method: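 CHO-K1 cells expressing nuclear EA and GR-ED fragments of b-gal; compounds titrated up to 46 uM final, 2 h at 37 C. GR nuclear translocation read as complemented b-gal luminescence after 1 h RT detection.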

[8] = target: Mitogen-activated protein kinase 10 (Mus musculus) (UniProt Q61831); test: JNK3 AlphaScreen Assay (AID 530); conditions: JNK3 lysate, c-Jun phosphorylation; series mostly up to 57.1 µM;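 further: kinase came from lysate of stimulated human HepG2 cells; signal reports phosphorylation of biotinylated GST-cJun 1-79 at Ser73 with 10 µM ATP; on the % scale 0 is the no-effect control and ±100 the full control effect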
Summary of the method: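 Activity was read by AlphaScreen after JNK3-containing HepG2 lysate (cytokine pre-activated) phosphorylated biotinylated GST-cJun with 10 uM ATP at room temperature. Phospho-Ser73 cJun antibody with Protein-A acceptor beads provided detection.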

[9] = target: 3',5'-cyclic-AMP phosphodiesterase 4B (Homo sapiens) (UniProt Q07343); test: qHTS Assay for Inhibitors of PDE-IV (AID 607; active means well fitted activation curve with a large enough effect in the main read-out, with a control signal flat, not every such curve was filed as active; further: % of control where 0% means no effect); conditions: HEK293 ACTOne CNG channel cells, membrane potential fluorescence; series mostly up to 22.9 µM
Summary of the method: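 ACTOne HEK293 cells carry a modified cAMP-gated CNG channel and express endogenous PDE4; plated 1000 cells/well, compounds up to 22.9 uM final. Membrane-potential dye fluorescence (ex 535/em 590) was read; parental cells received 10 uM forskolin + 100 uM RO 20-1724.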

[10] = target: Cytochrome P450 2C19 (Homo sapiens) (UniProt P33261); test: qHTS Assay for Inhibitors and Substrates of Cytochrome P450 2C19 (AID 899; active means well fitted inhibition curve with a large enough effect; further: on the % scale 0 is the no-effect control and ±100 the full control effect; nearly all actives have a fitted effect of over 60% in size); conditions: recombinant CYP2C19, luciferin-H EGE luminescence; series mostly up to 11.4 µM
Summary of the method: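 Luminescent read-out of luciferin formed from Luciferin-H EGE (10uM, equal to KM). Enzyme 5nM in 50mM KPO4; compound added, 10 min at 37C, then NADPH regenerating system for 60 min at 37C. Full inhibition defined by 57uM ketoconazole.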

Sequence of Glucocorticoid receptor (Homo sapiens) (P04150 whole entry, looked up, the tested form may be a part): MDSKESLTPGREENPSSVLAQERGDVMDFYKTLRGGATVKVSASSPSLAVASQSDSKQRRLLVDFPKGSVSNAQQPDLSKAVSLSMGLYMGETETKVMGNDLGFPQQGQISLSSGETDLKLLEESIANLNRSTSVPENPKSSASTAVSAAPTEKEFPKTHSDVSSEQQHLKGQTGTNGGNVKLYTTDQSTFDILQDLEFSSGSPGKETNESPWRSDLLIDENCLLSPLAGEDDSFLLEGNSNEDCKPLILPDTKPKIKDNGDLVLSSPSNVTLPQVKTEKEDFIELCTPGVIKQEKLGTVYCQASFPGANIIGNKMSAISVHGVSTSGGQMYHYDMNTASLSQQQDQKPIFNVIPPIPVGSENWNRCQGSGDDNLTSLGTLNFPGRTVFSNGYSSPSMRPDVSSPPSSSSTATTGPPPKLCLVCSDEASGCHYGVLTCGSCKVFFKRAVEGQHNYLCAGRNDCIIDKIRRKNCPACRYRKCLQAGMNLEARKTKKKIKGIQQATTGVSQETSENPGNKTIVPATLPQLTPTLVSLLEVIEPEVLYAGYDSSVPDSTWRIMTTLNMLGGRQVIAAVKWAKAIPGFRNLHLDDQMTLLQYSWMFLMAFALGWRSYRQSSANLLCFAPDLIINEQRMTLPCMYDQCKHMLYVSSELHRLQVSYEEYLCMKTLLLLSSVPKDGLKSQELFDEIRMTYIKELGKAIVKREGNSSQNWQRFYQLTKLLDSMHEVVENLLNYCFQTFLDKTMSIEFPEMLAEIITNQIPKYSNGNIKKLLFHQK
Sequence of Cytochrome P450 1A2 (Homo sapiens) (P05177 whole entry, looked up): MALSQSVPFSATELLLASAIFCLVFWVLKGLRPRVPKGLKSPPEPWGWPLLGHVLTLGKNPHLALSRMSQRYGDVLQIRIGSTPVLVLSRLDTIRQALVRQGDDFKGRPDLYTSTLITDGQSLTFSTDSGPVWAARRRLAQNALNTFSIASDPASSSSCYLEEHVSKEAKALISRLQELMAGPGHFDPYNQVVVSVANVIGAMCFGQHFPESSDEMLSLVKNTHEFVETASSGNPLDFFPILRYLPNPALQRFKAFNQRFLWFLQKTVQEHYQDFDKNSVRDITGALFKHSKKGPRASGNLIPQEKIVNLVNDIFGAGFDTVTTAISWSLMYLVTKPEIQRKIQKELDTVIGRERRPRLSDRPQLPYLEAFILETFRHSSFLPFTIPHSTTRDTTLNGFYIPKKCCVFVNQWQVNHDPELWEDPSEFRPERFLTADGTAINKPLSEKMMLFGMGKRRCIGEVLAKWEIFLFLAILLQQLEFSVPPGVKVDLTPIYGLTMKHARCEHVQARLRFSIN
Sequence of 3',5'-cyclic-AMP phosphodiesterase 4B (Homo sapiens) (Q07343 whole entry, looked up): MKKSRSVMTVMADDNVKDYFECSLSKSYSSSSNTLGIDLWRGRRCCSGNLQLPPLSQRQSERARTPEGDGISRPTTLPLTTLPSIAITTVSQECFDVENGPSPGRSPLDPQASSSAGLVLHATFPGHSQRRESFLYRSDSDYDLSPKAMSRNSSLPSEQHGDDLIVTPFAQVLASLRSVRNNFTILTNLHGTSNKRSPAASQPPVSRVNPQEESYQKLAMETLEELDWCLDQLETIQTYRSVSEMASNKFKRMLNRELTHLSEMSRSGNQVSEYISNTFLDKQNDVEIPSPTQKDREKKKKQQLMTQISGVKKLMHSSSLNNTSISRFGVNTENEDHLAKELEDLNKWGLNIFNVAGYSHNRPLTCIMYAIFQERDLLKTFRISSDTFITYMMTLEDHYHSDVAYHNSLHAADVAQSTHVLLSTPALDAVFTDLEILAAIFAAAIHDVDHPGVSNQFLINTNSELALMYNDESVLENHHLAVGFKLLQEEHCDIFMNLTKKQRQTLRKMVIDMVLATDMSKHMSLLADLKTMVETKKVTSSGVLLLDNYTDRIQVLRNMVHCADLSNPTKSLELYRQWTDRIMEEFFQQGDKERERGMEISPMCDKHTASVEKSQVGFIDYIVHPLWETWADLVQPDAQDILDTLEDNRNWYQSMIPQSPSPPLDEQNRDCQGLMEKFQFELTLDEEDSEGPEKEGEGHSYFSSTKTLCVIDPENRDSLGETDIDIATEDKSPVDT
Sequence of Lysosomal acid glucosylceramidase (Homo sapiens) (P04062 whole entry, looked up): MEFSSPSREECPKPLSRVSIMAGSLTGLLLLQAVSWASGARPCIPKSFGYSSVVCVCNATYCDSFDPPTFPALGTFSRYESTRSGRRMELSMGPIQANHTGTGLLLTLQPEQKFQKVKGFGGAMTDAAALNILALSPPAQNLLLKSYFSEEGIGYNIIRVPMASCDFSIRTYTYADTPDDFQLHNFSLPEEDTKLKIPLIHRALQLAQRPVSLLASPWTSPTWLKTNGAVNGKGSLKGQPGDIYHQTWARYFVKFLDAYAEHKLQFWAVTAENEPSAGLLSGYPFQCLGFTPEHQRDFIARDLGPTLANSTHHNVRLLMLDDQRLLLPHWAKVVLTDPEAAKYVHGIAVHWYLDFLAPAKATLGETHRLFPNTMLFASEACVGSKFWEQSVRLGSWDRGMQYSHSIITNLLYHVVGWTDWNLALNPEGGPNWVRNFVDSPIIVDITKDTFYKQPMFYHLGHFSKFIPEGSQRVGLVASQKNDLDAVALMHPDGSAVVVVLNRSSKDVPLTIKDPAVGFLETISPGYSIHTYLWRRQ
Sequence of Cytochrome P450 2C19 (Homo sapiens) (P33261 whole entry, looked up): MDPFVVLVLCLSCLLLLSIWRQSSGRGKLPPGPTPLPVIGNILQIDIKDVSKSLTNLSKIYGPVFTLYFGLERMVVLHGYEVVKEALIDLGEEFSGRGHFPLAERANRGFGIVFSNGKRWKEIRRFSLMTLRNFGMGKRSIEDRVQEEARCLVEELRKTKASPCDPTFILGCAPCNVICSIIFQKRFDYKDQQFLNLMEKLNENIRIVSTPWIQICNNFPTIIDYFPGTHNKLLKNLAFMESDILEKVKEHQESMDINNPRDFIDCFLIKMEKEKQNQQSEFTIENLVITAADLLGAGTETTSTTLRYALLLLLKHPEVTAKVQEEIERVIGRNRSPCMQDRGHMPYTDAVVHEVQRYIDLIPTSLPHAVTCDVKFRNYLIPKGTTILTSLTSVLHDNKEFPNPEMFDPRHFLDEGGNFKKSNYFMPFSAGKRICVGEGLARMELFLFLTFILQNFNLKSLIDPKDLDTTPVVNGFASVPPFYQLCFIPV

O=C(O)CS(=O)(=O)C(c1ccccc1)c1ccccc1
inactive: Potency [1] > 11.4 µM | activity change, negative = inhibition [2] -6.22% | activity change, negative = inhibition [3] -15.7% [at 2.29 µM] | activity change, negative = inhibition [4] -2.65% | activity, negative = inhibition [5] 3.8% | Potency [6] > 46 µM | Potency [7] > 9.22 µM | activity change, negative = inhibition [8] 1.62% [at 11.4 µM] | outcome [9] | Potency [10]
